Screening results: PubChem BioAssay, Sanford-Burnham Center for Chemical Genomics
hiPSC survival = increases survival of single human iPS cells | 360,000 tested, 0.044% active | hiPSC single-cell survival, ATPlite luminescence; 100% = ROCK inhibitor wells, 0% = DMSO | AID 602274 | survival enhancement, % at 20 µM; in the data active means survival enhancement above about 18%;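 further: cells exposed to compounds for 16 hours before the ATP read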
SKN-1 block = inhibitors of C. elegans SKN-1 | 360,000 tested, 0.49% active | inhibition, % at 21.8 µM | C. elegans VP596 Pgst-4::GFP/RFP ratio, acrylamide-induced, 24 h | AID 624304;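 active means interference check ratio from 0.5 to 1.5 plus GFP to RFP signal ratio inhibition reaching or exceeding a fixed threshold, cut at about 30% in these data, passing the limit was not always enough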
Cardio protect = modulators protecting cardiomyocytes from myocardial damage; protection from H2O2 cell death, % at 20 µM; H9c2 cardiomyocytes, H2O2 injury protection, ATPLite, 2 h; 360,000 tested, 0.63% active;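 active means compounds giving at least 50% protection of heart cells from peroxide-induced death in the single-dose screen, raw or plate-pattern-corrected value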;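 further: 0% = DMSO wells with peroxide and 100% = DMSO wells without peroxide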
H9c2 TAG inh = reduces triacylglycerol accumulation in H9c2 cells. Nile Red lipid (TAG) fluorescence; cells loaded with 200 µM oleic acid. inhibition, % at 12.5 µM. 230,000 tested, 0.66% active;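 active means pattern-corrected inhibition of lipid staining of at least 50% with the nuclear-stain viability signal not falling by more than 50%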;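 further: 0% = DMSO wells and 100% = triacsin C control wells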
CRFBP-R2 agonist = agonists of human CRF-binding protein/CRF-R2 receptor complex | HEK293 CRF-R2/CRF-BP, calcium dye fluorescence (FLIPR); percent of saturating CRF peptide response | activation, % at 13.2 µM | 350,000 tested, 0.46% active | AID 588473;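 active means activation of at least 50%, plus an integration ratio under a set limit after plate pattern correction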;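 further: plate controls were neutral control wells without compound for no effect and CRF at EC100 for full effect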
CRFR2-BP antag = blocks CRF-induced signaling of the CRF-BP/CRF-R2 complex; HEK293 CRF-R2/CRF-BP, CRF-induced calcium fluorescence; inhibition, % at 11.8 µM; 350,000 tested, 0.59% active;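 active means inhibition of the ligand-induced calcium signal above about 50% at the single tested concentration, limit read from the data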
* = called active by the depositor; nt = no result shown; ! = repeats disagree. Sampled rows, rich in hits. Any-hit rate of the full collection: about 2.5%.

SMILES | hiPSC survival | SKN-1 block | Cardio protect | H9c2 TAG inh | CRFBP-R2 agonist | CRFR2-BP antag
O=c1cc(-c2ccc(F)cc2)oc2ccccc12 | 4.3 | 52.9* | 35.3 | -5.4 | -1.2 | 98.9*
CC(C)C1COC(c2cccc3ccccc23)=N1 (stereo not drawn) | -1.4 | 37.1* | -10.0 | -4.9 | 0.5 | -16.4
CCC(=O)N1CCCC1(C)C(=O)Nc1ccc2nc(C)ccc2c1 (stereo not drawn) | 2.0 | -0.3 | -4.1 | -3.6 | nt | nt
COc1ccc(C(=O)N(c2ccccc2)C2C=CS(=O)(=O)C2)cc1 (stereo not drawn) | 0.4 | -2.8 | 1.8 | nt | -0.5 | 52.1*
COC(=O)C[C@H]1C=C[C@@H](NC(=O)C2CC2)[C@@H](CO)O1 | nt | 7.9 | nt | nt | nt | nt
COc1ccccc1OCC(=O)N1CCN(S(=O)(=O)c2ccc(Cl)cc2)CC1 | -0.3 | 14.3 | -4.0 | 14.0 | -2.4 | 13.6
CC(C)N1CCc2c(sc(NC(=O)c3ccc(C(=O)c4ccccc4)cc3)c2C(N)=O)C1 | -0.6 | -0.9 | -13.8 | 8.7 | 22.2 | -90.4
COc1ccc(N(CC(=O)NCCSc2ccccc2)S(=O)(=O)c2ccccc2)c(OC)c1 | 1.1 | -1.0 | 55.5* | -5.8 | 9.8 | 17.9
COc1ccc(C(C(=O)NC(C)(C)C)N(CCO)C(=O)CCC(=O)Nc2cc(C)on2)cc1 (stereo not drawn) | 0.1 | -1.5 | 1.9 | nt | 0.7 | -24.6
C=CC(=O)Nc1cccc(Nc2nc(N[C@H]3CC[C@H](N(C)C)CC3)nc3c2ncn3C(C)C)c1 | -4.5 | -3.0 | 2.8 | 117.1 | -0.7 | -5.5
Cc1nc(-n2[nH]c3c(c2=O)CCCC3)[nH]c(=O)c1Cc1ccccc1 | 0.9 | -10.0 | 70.3* | 1.6 | 58.0* | -54.0
CCN1C(=O)[C@H]2[C@@H](c3ccc(-c4cccc(Cl)c4)cc3)N[C@@](CC(C)C)(C(=O)OC)[C@H]2C1=O | 0.6 | -5.6 | -5.1 | 28.7 | 1.5 | -0.9
CCOc1ccc(NC(=O)c2cc3c(C)nc4ccccc4c3o2)cc1 | 2.7 | 8.4 | 61.0* | 15.7 | 0.8 | -2.3
CCOC(=O)c1c(-c2ccccc2)nnn1-c1nc(OCC)nc(N2CCCCC2)n1 | 2.8 | -0.1 | 70.0* | 9.0 | 0.4 | 5.0
CCCS(=O)(=O)NC(=O)C1(C)CCN(C(=O)Cc2cccc(OC)c2)C1 (stereo not drawn) | 1.1 | -8.2 | 6.7 | 2.9 | nt | nt
C1CCc2c(nnc3c2-c2nonc2CC3)C1 | 3.8 | 7.0 | 3.6 | nt | 0.5 | 17.8
CCN1C(=O)[C@H]2[C@@H](c3ccc(-c4cccc(Cl)c4)c(OC)c3)N[C@@](CC(C)C)(C(=O)OC)[C@H]2C1=O | -0.8 | -8.1 | -10.0 | 70.0* | 2.4 | 5.0
Cc1ccc(NS(=O)(=O)c2ccc3c(c2)n(C)c(=O)n3C)cc1 | 0.4 | 10.1 | -4.3 | nt | -4.3 | -31.6
O=C(NCc1ccccc1C(F)(F)F)c1cccc2c1C(=O)c1ccc(N3CCCCC3)cc1S2(=O)=O | -2.6 | -14.4 | 10.1 | -40.5 | 75.6* | -42.0
CCOc1ccc(CCNC(=O)COC(=O)CSc2ccccc2C)cc1OCC | 0.2 | 10.6 | 1.4 | 23.2 | -0.2 | -0.6
CCn1nc(C(=O)NNC(=O)c2cc(Cl)ccc2OC)c2ccccc2c1=O | -0.9 | -3.6 | 66.4* | 16.5 | -0.8 | 1.9
COc1ccc(C2=Nc3ccc(C)cc3C(c3ccccc3)N2CC(=O)NN)cc1 (stereo not drawn) | 0.1 | 3.3 | 3.4 | -6.5 | 18.0 | -40.7
COc1ccc2[nH]c(C(=O)N3CCN(Cc4ccccc4)CC3)cc2c1OC | -0.6 | -29.2 | -4.9 | nt | 0.6 | 0.4
Fc1cccc(Nc2nc3ccccc3n3nnnc23)c1 | -0.5 | -18.2 | 19.4 | 14.0 | 2.1 | -45.5
COC(=O)c1cc(-c2ccc(Br)cc2)n[nH]1 | 0.9 | 35.6* | -8.7 | -6.1 | -0.5 | -0.8
SMILES | hiPSC survival | SKN-1 block | Cardio protect | H9c2 TAG inh | CRFBP-R2 agonist | CRFR2-BP antag
CC(C)(C)S(=O)(=O)/C(C#N)=C/c1cccn1S(=O)(=O)c1ccccc1 | 0.3 | 7.2 | 12.0 | -14.6 | nt | nt
CCOc1ccc(Oc2ccc(NC(=O)CSc3nncn3C)cc2)cc1 | -0.5 | 8.4 | -4.3 | 4.7 | 2.0 | 2.5
O=C(c1ccc(COc2ccccc2Cl)o1)N1CCN(Cc2ccc3c(c2)OCO3)CC1 | 8.1 | 19.2 | 7.1 | 1.0 | 1.3 | 59.5*!
COc1ccc2oc(=O)c(/C(N)=N/NC(=O)c3ccncc3)cc2c1 | -0.7 | 38.1* | 7.6 | nt | 3.4 | 9.4
Clc1ncccc1-c1nnn(-c2ccccc2Br)n1 | -3.7 | 53.4* | -0.3 | 2.7 | -0.3 | -6.0
COc1ccc(NCc2n[nH]c(=O)c3ccccc23)cc1 | -2.0 | 12.3 | 76.0* | 1.2 | 0.3 | 0.2
O=C1CCC(C(=O)N2CCSCC2)CN1CCc1cccc(F)c1 (stereo not drawn) | -0.1 | 19.8 | -3.8 | nt | -0.3 | 0.1
Cc1[nH]n(C(N)=S)c(=O)c1N=Nc1cccc(C(F)(F)F)c1 | 0.3 | 4.5 | -6.8 | nt | 2.3 | 10.1
CN(C)CC/C=C1\c2ccccc2Sc2cc(F)c(Cl)cc21 | 0.0 | -1.8 | 2.7 | 62.2* | -0.1 | -15.5
CC(=O)Oc1ccc2cc(-c3cccnc3)c(=O)oc2c1 | -1.9 | -2.9 | 5.8 | -4.4 | 0.2 | 79.3*
Cc1ccc(NS(=O)(=O)c2cccc3nsnc23)cc1 | 0.2 | 8.6 | 1.3 | -2.4 | -0.6 | 75.2*
O=C(NCCO)c1cccc(-c2ccc3nncn3c2)c1 | -1.4 | 48.5* | 14.5 | 9.5 | nt | nt
CCOC(=O)c1ccc(N=c2sc(C(=O)OC)cc(=O)n2CCCN2CCOCC2)cc1 | 7.1 | -2.4 | 0.7 | 12.7 | -1.8 | 56.9*!
COc1cccc(OC2(C)CCN(Cc3cccn3-c3nccs3)C2)c1 (stereo not drawn) | -1.8 | 15.5 | -7.8 | -10.6 | nt | nt
Cc1nccc(-c2sc(-c3cccs3)nc2C)n1 | -0.6 | 38.9* | -4.1 | 3.2 | -5.0 | -5.8
c1cc2c(nn1)CCc1nonc1-2 | -1.7 | 44.1* | 2.8 | 22.3 | 3.0 | -32.2
CSc1ccc(/C=C/C(=O)c2ccc(NC(=O)C(C)C)cc2)cc1 | -4.0 | -15.6 | 2.3 | 6.1 | 7.5 | -0.8
Cc1ccc(N=Cc2cccc(O)c2O)c(C)c1 | -1.0 | 1.1 | 72.7* | -2.6 | nt | nt
O=[N+]([O-])c1cccc2ccc(/C=C/c3ccc(Cl)cc3)nc12 | -0.5 | 38.8* | -1.8 | nt | 0.1 | -20.2
C[C@@H]1O[C@H](C2CCCC2)Cc2[nH]c(=S)[nH]c(=O)c21 | 1.5 | -0.1 | nt | nt | nt | nt
CCCCN(CCCC)Cc1cc(=O)oc2cc(C)c(Cl)cc12 | -2.2 | 1.5 | -0.8 | nt | nt | nt
Cn1cccc1/C=N/n1c(-c2ccco2)n[nH]c1=S | -0.7 | -10.6 | -1.7 | 9.3 | 2.1 | -7.3
